Shown is part of a subset that was picked to be rich in the strongest signals.
Columns and labels:
Test in all cases: glycan array binding signal (z-score within array); higher = stronger binding
Conditions in all cases: glycan notation: IUPAC condensed, linker removed
[1] = target: GlcNAc(b1-3)Gal(b1-4)GlcNAc(b1-3)Gal(b1-4)GlcNAc(b1-2)Man(a1-3)[GlcNAc(b1-3)Gal(b1-4)GlcNAc(b1-3)Gal(b1-4)GlcNAc(b1-2)Man(a1-6)]Man(b1-4)GlcNAc(b1-4)GlcNAc
Summary of the method: (§1)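 The binding signal is a Z-score computed within each array and averaged over linkers. Arrays of the same protein sequence at different concentrations or buffers were also averaged together. Data originate from 3228 arrays in the Consortium for Functional Glycomics database, kept only where the protein sequence was available.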

[2] = target: GlcNAc(b1-3)Gal(b1-4)GlcNAc(b1-3)Gal(b1-4)GlcNAc(b1-3)Gal(b1-4)GlcNAc(b1-2)Man(a1-3)[GlcNAc(b1-3)Gal(b1-4)GlcNAc(b1-3)Gal(b1-4)GlcNAc(b1-3)Gal(b1-4)GlcNAc(b1-2)Man(a1-6)]Man(b1-4)GlcNAc(b1-4)[Fuc(a1-6)]GlcNAc
Summary of the method: as §1

[3] = target: GlcNAc(b1-3)Gal(b1-4)GlcNAc(b1-3)Gal(b1-4)GlcNAc(b1-3)Gal(b1-4)GlcNAc(b1-2)[GlcNAc(b1-3)Gal(b1-4)GlcNAc(b1-3)Gal(b1-4)GlcNAc(b1-3)Gal(b1-4)GlcNAc(b1-6)]Man(a1-6)[GlcNAc(b1-3)Gal(b1-4)GlcNAc(b1-3)Gal(b1-4)GlcNAc(b1-3)Gal(b1-4)GlcNAc(b1-2)Man(a1-3)]Man(b1-4)GlcNAc(b1-4)[Fuc(a1-6)]GlcNAc
Summary of the method: as §1

[4] = target: GlcNAc(b1-4)GlcNAc(b1-4)GlcNAc(b1-4)GlcNAc(b1-4)GlcNAc(b1-4)GlcNAc
Summary of the method: as §1

[5] = target: GlcNAc6S(b1-3)Gal(b1-4)GlcNAc
Summary of the method: as §1

[6] = target: Kdn(a2-3)Gal(b1-4)GlcNAc
Summary of the method: as §1

[7] = target: Man(a1-2)Man(a1-6)[Man(a1-3)]Man(a1-6)[Man(a1-2)Man(a1-2)Man(a1-3)]Man
Summary of the method: as §1

[8] = target: Neu5Ac(a2-3)Gal(b1-3)GlcNAc(b1-2)Man(a1-3)[Neu5Ac(a2-3)Gal(b1-3)GlcNAc(b1-2)Man(a1-6)]Man(b1-4)GlcNAc(b1-4)GlcNAc
Summary of the method: as §1

[9] = target: Neu5Ac(a2-3)Gal(b1-3)[Fuc(a1-4)]GlcNAc(b1-3)Gal(b1-3)[Fuc(a1-4)]GlcNAc
Summary of the method: as §1

[10] = target: Neu5Ac(a2-3)Gal(b1-4)GlcNAc(b1-2)[Neu5Ac(a2-3)Gal(b1-4)GlcNAc(b1-6)]Man(a1-6)[Neu5Ac(a2-3)Gal(b1-4)GlcNAc(b1-2)Man(a1-3)][GlcNAc(b1-4)]Man(b1-4)GlcNAc(b1-4)GlcNAc
Summary of the method: as §1

[11] = target: Neu5Ac(a2-3)Gal(b1-4)GlcNAc(b1-3)Gal(b1-4)GlcNAc(b1-6)[Gal(b1-3)]GalNAc
Summary of the method: as §1

[12] = target: Neu5Ac(a2-3)[GalNAc(b1-4)]Gal(b1-4)GlcNAc(b1-3)GalNAc
Summary of the method: as §1

[13] = target: Neu5Ac(a2-6)Gal
Summary of the method: as §1

[14] = target: Neu5Ac(a2-6)Gal(b1-3)GlcNAc(b1-3)[Gal(b1-4)GlcNAc(b1-6)]Gal(b1-4)Glc
Summary of the method: as §1

[15] = target: Neu5Ac(a2-6)Gal(b1-4)GlcNAc
Summary of the method: as §1

[16] = target: Neu5Ac(a2-6)Gal(b1-4)GlcNAc(b1-2)Man(a1-3)Man(b1-4)GlcNAc(b1-4)GlcNAc
Summary of the method: as §1

[17] = target: Neu5Ac(a2-6)Gal(b1-4)GlcNAc(b1-2)Man(a1-3)[Neu5Ac(a2-6)Gal(b1-4)GlcNAc(b1-2)Man(a1-6)]Man(b1-4)GlcNAc(b1-4)GlcNAc
Summary of the method: as §1

[18] = target: Neu5Ac(a2-6)Gal(b1-4)GlcNAc(b1-3)Gal(b1-4)GlcNAc(b1-3)Gal(b1-4)GlcNAc(b1-2)Man(a1-3)[Neu5Ac(a2-6)Gal(b1-4)GlcNAc(b1-3)Gal(b1-4)GlcNAc(b1-3)Gal(b1-4)GlcNAc(b1-2)Man(a1-6)]GalNAc
Summary of the method: as §1

[19] = target: Neu5Ac(a2-6)Gal(b1-4)GlcNAc(b1-3)GalNAc
Summary of the method: as §1

[20] = target: Neu5Ac(a2-6)Gal(b1-4)GlcNAc(b1-6)[Gal(b1-3)]GalNAc
Summary of the method: as §1

[21] = target: Neu5Ac(a2-6)GalNAc
Summary of the method: as §1

[22] = target: Neu5Ac(a2-6)GlcNAc(b1-4)GlcNAc(b1-4)GlcNAc
Summary of the method: as §1

[23] = target: Neu5Ac(a2-8)Neu5Ac
Summary of the method: as §1

[24] = target: Neu5Ac(a2-8)Neu5Ac(a2-3)Gal(b1-4)Glc
Summary of the method: as §1

[25] = target: Neu5Ac(a2-8)Neu5Gc(a2-3)Gal(b1-4)GlcNAc
Summary of the method: as §1

[26] = target: Neu5Gc(a2-3)Gal(b1-4)GlcNAc(b1-3)Gal(b1-4)GlcNAc(b1-2)Man(a1-3)[Neu5Gc(a2-3)Gal(b1-4)GlcNAc(b1-3)Gal(b1-4)GlcNAc(b1-2)Man(a1-6)]Man(b1-4)GlcNAc(b1-4)GlcNAc
Summary of the method: as §1

[27] = target: Neu5Gc(a2-8)Neu5Gc(a2-6)Gal(b1-4)GlcNAc
Summary of the method: as §1

B1: HopZSSI-T (Helicobacter pylori), B5Z6D0 (protein)
chain: MGSSHHHHHHSSGLVPRGSHMENLYFQGEDNGFFISAGYQIGEAAQMVKNTGELKKLSDTYENLSNLLTNFNNLNQAVTNASSPSEINAAIDNLKANTQGLTGEKTNSPAYQAVYLALNAAVGLWNVIAYNVQCGPGNSSQQSVTFEGQPGHNSSSINCNLTGYNNGVSGPLSIDNFKQLNQAYQVLQQALKQGVPVLNNTNQKIEVKVTTQTNGQSSKETTTTTTTNDAQTLLQEASKMIDVLTTNCPWVNHNPGQNGGAPWGLIRQECVSGFATEFSAVTSMIKNAQEIVTQAQSLNANQNNQNAPQDFNPYTSADRAFAQNMLNHAQAQAKILELADQMKKDLNTIPSQFITNYLAACRIDGTTPSQGVTNNTWGAGCAYVEETITALNNSLAHFGTQAEQIKQSELLARTILDFRGSLSTLNSTYNSITTTASNTPNSPFLKNLISQSTNPNNPGGLQAVYQVNQSAYSQLLSATQELGHNPFRRIGLISSQT
- glycan array binding signal (z-score) [1]: 1.48
- glycan array binding signal (z-score) [2]: 1.5
- glycan array binding signal (z-score) [3]: 1.12
- glycan array binding signal (z-score) [4]: -0.476
- glycan array binding signal (z-score) [5]: -0.089
- glycan array binding signal (z-score) [6]: 0.049
- glycan array binding signal (z-score) [7]: -0.645
- glycan array binding signal (z-score) [8]: -0.396
- glycan array binding signal (z-score) [9]: -0.391
- glycan array binding signal (z-score) [10]: 0.342
- glycan array binding signal (z-score) [11]: 0.966
- glycan array binding signal (z-score) [12]: 0.891
- glycan array binding signal (z-score) [13]: 0.007
- glycan array binding signal (z-score) [14]: -0.472
- glycan array binding signal (z-score) [15]: -0.343
- glycan array binding signal (z-score) [16]: -0.42
- glycan array binding signal (z-score) [17]: -0.19
- glycan array binding signal (z-score) [18]: 0.709
- glycan array binding signal (z-score) [19]: 0.356
- glycan array binding signal (z-score) [20]: 3.23
- glycan array binding signal (z-score) [21]: 2.01
- glycan array binding signal (z-score) [22]: -0.141
- glycan array binding signal (z-score) [23]: 0.598
- glycan array binding signal (z-score) [24]: -0.031
- glycan array binding signal (z-score) [25]: -0.272
- glycan array binding signal (z-score) [26]: 1.53
- glycan array binding signal (z-score) [27]: 0.181

Source: the supplement of paper PMC8728848
